A selection: hits, their analogues and other compounds. The true share with any hit is near 19%.
TGFb inhibitor: inhibitors of TGF-b signaling | HepG2 CAGA-GFP TGF-b/SMAD3 reporter, GFP fluorescence, 18 h; TGF-beta stimulated, 500 pg/mL final | actives 1.2% (n = 410,000) | Potency, µM (series often up to 46.1 µM), for the others: at the highest dose activity, negative = inhibition, actives largely listed as inhibitors; further: potency means the concentration at half of the fitted maximal effect; on the % scale 0 is the no-effect control and ±100 the full control effect; nearly all actives have a fitted effect of over 65% in size
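Smad-responsive CAGA-GFP expression was quantified in HEPG2 cells exposed to compounds and 500 pg/mL final TGF-beta for 18 h at 37 degrees C; unstimulated wells defined full inhibition.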
TDP1 cell noCPT: qHTS for Inhibitors of human tyrosyl-DNA phosphodiesterase 1 (TDP1): qHTS in cells in absence of CPT | DT40 Tdp1-/- hTDP1 cells, no CPT, ATP luminescence, 48 h | Potency, µM (highest dose often 46.2 µM), for the others: top-dose activity change, negative = growth inhibition, actives largely listed as inhibitors | actives 15% (n = 420,000); further: potency means the concentration at half of the fitted maximal effect; on the % scale 0 is the no-effect control and ±100 the full control effect; nearly all actives have a fitted effect of over 55% in size
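DT40 Tdp1-/-;hTDP1 cells, no CPT (DMSO vehicle only), 400 cells/well; compounds pin-transferred; ≥48 hr, 37 °C; CellTiter-Glo 30 min RT dark, luminescence read.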
ASM inhibitor: human S-ASM enzyme inhibition. AID 504937. placental ASM, HMU-PC fluorogenic substrate, 60 min. actives 0.006% (n = 340,000). Potency, µM (highest dose often 57.5 µM), without a hit: at the top dose activity change, negative = inhibition, most hits filed as inhibitors; further: potency means the concentration at half of the fitted maximal effect
Target sequence (P17405 47-631 limits assumed): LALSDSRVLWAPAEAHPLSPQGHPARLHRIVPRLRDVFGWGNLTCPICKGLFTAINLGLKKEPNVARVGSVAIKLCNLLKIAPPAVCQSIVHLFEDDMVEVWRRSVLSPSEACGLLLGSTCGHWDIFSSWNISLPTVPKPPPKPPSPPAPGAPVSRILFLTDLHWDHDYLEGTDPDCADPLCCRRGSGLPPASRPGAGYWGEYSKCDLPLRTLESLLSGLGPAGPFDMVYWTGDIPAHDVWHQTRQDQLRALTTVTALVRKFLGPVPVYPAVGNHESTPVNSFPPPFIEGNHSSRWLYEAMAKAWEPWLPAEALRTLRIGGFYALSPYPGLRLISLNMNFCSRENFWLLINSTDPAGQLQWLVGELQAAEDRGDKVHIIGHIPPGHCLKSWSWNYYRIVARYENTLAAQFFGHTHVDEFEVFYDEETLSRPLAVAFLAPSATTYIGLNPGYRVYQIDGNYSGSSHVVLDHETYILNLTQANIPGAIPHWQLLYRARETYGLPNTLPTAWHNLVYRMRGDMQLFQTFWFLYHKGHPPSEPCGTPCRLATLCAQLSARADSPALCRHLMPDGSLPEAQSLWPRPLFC
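qHTS format. ASM enzyme prepared from human placenta hydrolyses the fluorogenic substrate HMU-PC0 (9 uM final) over 60 min at 37 °C after a 10 min compound preincubation.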
HepG2 viability: counter-screen for TGF-b inhibitors: cytotoxicity in HepG2 cells. actives 0.76% (n = 410,000). HepG2 CAGA-GFP viability, ATP luminescence, 18 h. Potency, µM (top dose mostly 46.1 µM), without a hit: at the highest dose activity change, negative = cytotoxicity, most hits filed as cytotoxic; further: potency means the concentration at half of the fitted maximal effect
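HepG2 CAGA-GFP cells (1000/well, DMEM with 1% FBS) received compound, then TGF-beta at 500 pg/mL final, and were incubated 18 hours at 37 degrees C. Viability was read by CellTiter-Glo luminescence. Media-only wells were set as complete cell-killing and DMSO as no toxicity.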
TDP1 cell CPT: growth inhibition of DT40 Tdp1-/-;hTDP1 cells with camptothecin (screen for TDP1 inhibitors). chicken DT40 Tdp1-/-;hTDP1 cells + 20 nM CPT, ATP luminescence, 48 h. Potency, µM (highest dose often 46.2 µM), without a hit: top-dose activity change, negative = growth inhibition, hits mostly inhibitors. actives 12% (n = 420,000). AID 686979; further: potency means the concentration at half of the fitted maximal effect; on the % scale 0 is the no-effect control and ±100 the full control effect; nearly all actives have a fitted effect of over 55% in size
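Cell growth measured by CellTiter-Glo luminescence after a minimum 48 h, 37 C compound exposure with 20 nM CPT in Tdp1-knockout DT40 cells stably expressing hTDP1, seeded 400/well; qHTS titration format.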
IL1B secr inh: blocks inflammasome-driven IL-1 beta release; AID 743279; actives 4.7% (n = 360,000); activity change, % at 57.5 µM; THP-1 LPS/ATP IL-1B secretion, AlphaLISA, 16 h; stronger effect = lower value; in the data active means activity change below about -50%; inconclusive means mostly about -30% to -49%; further: on the % scale 0 is the no-effect control and ±100 the full control effect
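Secreted IL-1B measured by AlphaLISA bead assay after 16 h compound exposure of THP-1 cells; compounds (final up to 57.5 uM) added 1 h before LPS (250 ng/mL) and ATP (1.25 mM) stimulation; lower signal means less secretion.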
Starred values were filed as active, the others as inactive; [ ] = dose if it differs, or a comment. Unless noted, the call rests on the fitted dose curve; in most records, active means well fitted curve in the direction sought with a large enough effect; inconclusive means small, poorly fitted or top-dose-only effect, or another doubt; inactive means no such curve, though single readings can be large; an effect the other way counts as inactive or inconclusive.

Cc1ccc(CNC(=O)C2c3ccccc3C(=O)N(C)C2c2c[nH]c3ccccc23)o1 (stereo unspecified) was read as TGFb inhibitor 0%, TDP1 cell noCPT 15µM*, ASM inhibitor -4%, HepG2 viability 12%, TDP1 cell CPT 21µM* and IL1B secr inh -5.
`CC(C)(C)NC(=O)NC(=O)COC(=O)COc1ccc(Cl)cc1Cl` gave TGFb inhibitor -3%, TDP1 cell noCPT inconclusive, ASM inhibitor -2%, HepG2 viability 3%, TDP1 cell CPT 18µM* and IL1B secr inh 8.
`O=C(Cc1ccccc1)N(c1ccccc1)c1ccccc1` gave TGFb inhibitor -19%, TDP1 cell noCPT inconclusive, ASM inhibitor -2%, HepG2 viability -37%, TDP1 cell CPT inconclusive and IL1B secr inh -3.
`Cc1ccc(C)c(CC(=O)N2CCCC(c3cc(C(=O)NCc4cccnc4)no3)C2)c1` (stereo unspecified) gave TGFb inhibitor 4%, TDP1 cell noCPT 15µM*, HepG2 viability -11%, TDP1 cell CPT inconclusive and IL1B secr inh 3.
For Cc1sc2ncnc(NCc3cccnc3)c2c1C the results were TGFb inhibitor -9%, TDP1 cell noCPT inconclusive, ASM inhibitor 2%, HepG2 viability 4%, TDP1 cell CPT inconclusive and IL1B secr inh 38.
Screening Cc1c(Cl)cccc1Nc1nc2ccc(C(=O)c3ccccc3)cc2n2cnnc12 returned TGFb inhibitor inconclusive, TDP1 cell noCPT 23µM*, HepG2 viability -26% and TDP1 cell CPT inconclusive.
For CN(Cc1ccccc1)c1nc(-c2ccc([N+](=O)[O-])cc2)nc2ccccc12 the results were TGFb inhibitor -6%, TDP1 cell noCPT inconclusive, ASM inhibitor -10%, HepG2 viability -5%, TDP1 cell CPT 18µM* and IL1B secr inh -25.
O=C(Nc1ccc(O)c(-c2nc3ccccc3s2)c1)c1cc(=O)c2ccccc2o1 was read as TGFb inhibitor -18%, TDP1 cell noCPT 8.2µM*, ASM inhibitor -1%, HepG2 viability -33%, TDP1 cell CPT 9.2µM* and IL1B secr inh 8.
`CN(C)C(=O)c1ccc(Nc2nc(-c3cccs3)nc3ccccc23)cc1` gave TGFb inhibitor -4%, TDP1 cell noCPT 7.3µM*, ASM inhibitor -3%, HepG2 viability -7%, TDP1 cell CPT 10µM* and IL1B secr inh -74*.
For CCOc1ccc(CCN2C(=O)C(=O)N([C@@H](CC(C)C)CN3CCC[C@@H]3CN3C(=O)C(=O)NC[C@@H]3CC(C)C)C[C@@H]2Cc2ccccc2)cc1 the results were TGFb inhibitor 20µM*, TDP1 cell noCPT inconclusive, HepG2 viability -2%, TDP1 cell CPT inconclusive and IL1B secr inh 0.
For O=C(Nc1ccc(SC(F)F)cc1)c1ccc2nccnc2c1 the results were TGFb inhibitor -4%, TDP1 cell noCPT inconclusive, ASM inhibitor 0%, HepG2 viability -27%, TDP1 cell CPT inconclusive and IL1B secr inh -97*.
For CCCNC(=O)c1cnc2sc(N3CCCCCC3)nn2c1=O the results were TGFb inhibitor -17%, TDP1 cell noCPT inconclusive, HepG2 viability -3% and TDP1 cell CPT -23%.
Screening O=[N+]([O-])c1ccc(NN=Cc2cccc(O)c2)nc1 returned TGFb inhibitor -8%, TDP1 cell noCPT inconclusive, ASM inhibitor -2%, HepG2 viability -6%, TDP1 cell CPT 23µM* and IL1B secr inh 35.
For CCC1OC23CCCCC2C(C#N)(C(=N)O3)C1(C#N)C#N (stereo unspecified) the results were TGFb inhibitor 46%, TDP1 cell noCPT 13µM*, ASM inhibitor inactive, HepG2 viability 3%, TDP1 cell CPT inconclusive and IL1B secr inh -5.
`CC1CCN(C(=O)CSc2nnc(CNC(=O)c3c(F)cccc3F)o2)CC1` gave TGFb inhibitor 2%, TDP1 cell noCPT -20%, ASM inhibitor -2%, HepG2 viability 18%, TDP1 cell CPT -12% and IL1B secr inh 1.
C[C@H](CO)N1C[C@H](C)[C@@H](CN(C)C)Oc2c(NC(=O)CCC(F)(F)F)cccc2C1=O was read as TGFb inhibitor inconclusive, TDP1 cell noCPT -6%, ASM inhibitor -1%, HepG2 viability 7%, TDP1 cell CPT -7% and IL1B secr inh 7.
Screening Cc1ccc(C(=O)Nc2cccc(-c3nc(CNC(=O)c4cccc(N(C)C)c4)c(C)o3)c2)s1 returned TDP1 cell noCPT 16µM* and TDP1 cell CPT 4%[9.04 µM].
CCOC(=O)C1Nc2ccc(Br)cc2C2C=CCC12 (stereo unspecified) was read as TGFb inhibitor inconclusive, TDP1 cell noCPT 21µM*, ASM inhibitor -2%, HepG2 viability -30%, TDP1 cell CPT inconclusive and IL1B secr inh -12.
`Cc1cc(NCCCn2ccnc2)n2nc(-c3ccc(Cl)cc3)cc2n1` gave TGFb inhibitor -8%, TDP1 cell noCPT inconclusive, ASM inhibitor 6%, HepG2 viability -21%, TDP1 cell CPT -22% and IL1B secr inh -65*.
For CC[C@]12c3[nH]c4cc(CCC(=O)N(C)C)ccc4c3CCN1C(=O)[C@@H](CC(=O)NCc1ccco1)C[C@@H]2C(=O)N1CCN(C(=O)C2CC2)CC1 the results were TGFb inhibitor -1%, TDP1 cell noCPT -5%, ASM inhibitor 1%, HepG2 viability 3%, TDP1 cell CPT -11% and IL1B secr inh -3.
For CC(C)c1ccccc1-n1c(SCC(=O)N2CCc3ccccc3C2)nc2ccccc2c1=O the results were TGFb inhibitor inconclusive, TDP1 cell noCPT 23µM*, ASM inhibitor -5%, HepG2 viability -1%, TDP1 cell CPT inconclusive and IL1B secr inh inconclusive.
Screening CCOc1ccc(NC(=O)CSc2nnc3scc(-c4ccccc4)n23)cc1 returned TGFb inhibitor 14%, TDP1 cell noCPT inconclusive, HepG2 viability -4% and TDP1 cell CPT -23%.
For COc1ccc(C)cc1NC(=O)Cn1c(=O)ccc2cc(S(=O)(=O)N3CCCC3)ccc21 the results were TGFb inhibitor inconclusive, TDP1 cell noCPT 21µM*, HepG2 viability 1% and TDP1 cell CPT 21µM*.
Screening Cc1cc(C(=O)N/N=C2\CCCc3ccccc32)c(C)o1 returned TGFb inhibitor 3%, TDP1 cell noCPT -12%, ASM inhibitor 5%, HepG2 viability 12%, TDP1 cell CPT -9% and IL1B secr inh 0.
O=C(CNC(=O)c1cccc(F)c1)N/N=C/c1cccnc1 was read as TGFb inhibitor 30%, TDP1 cell noCPT -24%, ASM inhibitor 4%, HepG2 viability -5%, TDP1 cell CPT -2% and IL1B secr inh 59.

High-throughput results: PubChem, National Center for Advancing Translational Sciences (NCATS)
